Assay outcomes deposited in PubChem by National Center for Advancing Translational Sciences (NCATS).
Pf growth 96h – P. falciparum growth inhibition at 96 hours | Potency, µM (titrated, usually from 28.7 µM), for inactives: at the top dose activity change, negative = inhibition, actives largely listed as inhibitors | hit rate 6.9% among 320,000 | AID 504834 | P. falciparum luciferase reporter growth, 96 h; further: on the % scale 0 is the no-effect control and ±100 the full control effect
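Cell-based qHTS: luciferase-tagged P. falciparum in erythrocytes (2% hematocrit, 0.05% parasitemia final) incubated with compounds for 96 hours, 37 C, 5% CO2; luciferase detection reagent then added and luminescence measured.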
NS1 inh – influenza NS1 inhibition; hit rate 0.4% among 270,000; Potency, µM (highest dose often 46.1 µM), for the others: at the top dose activity, positive = more growth; AID 2326; calls by dose curve; further: actives are rising curves; nearly all actives have a fitted effect of over 50% in size
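Growth recovery, yeast-based: influenza A NS1 expressed in S. cerevisiae causes slow growth, and suppressors are detected by OD600. The parent strain without NS1 is used as positive control.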
Pf growth 48h – P. falciparum growth inhibition at 48 hours (one generation); Potency, µM (series often up to 28.7 µM), inactives show at the top dose activity change, negative = inhibition, actives largely listed as inhibitors; P. falciparum luciferase growth in erythrocytes, 48 h; hit rate 5.9% among 310,000; AID 504832; further: on the % scale 0 is the no-effect control and ±100 the full control effect
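Luciferase-expressing parasites in RBCs, 2% Hct / 0.1% parasitemia final; RPMI 1640 + 0.5% Albumax; 37 C, 5% CO2, one generation; luminescence read-out, lower signal = inhibition.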
AMA1-RON2 inh – AMA1-RON2 (P. falciparum) interaction inhibition; AlphaScreen AMA1-biotinylated RON2 peptide binding; Potency, µM (highest dose often 58.2 µM), for inactives: at the top dose activity change, negative = inhibition, usual class: inhibitors; hit rate 0.2% among 360,000;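 further: 0% = vehicle wells and -100% = peptide control; nearly all actives have a fitted effect of over 45% in size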
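AMA1 (3D7) with his tag at 25 nM final met compounds first, then biotinylated RON2 peptide at 25 nM; detection used donor plus acceptor beads, 10 µg/mL apiece, read by AlphaScreen after 30 min at room temperature.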
SARS PLpro yeast – SARS-CoV PLP inhibition in yeast. AID 485353. Potency, µM (titrated, usually from 32.9 µM), for inactives: at the top dose activity, positive = growth rescue, usual class: activators. hit rate 0.19% among 330,000. S. cerevisiae expressing SARS-CoV PLpro, growth rescue; calls by dose curve; further: 0% is about no effect; nearly all actives have a fitted effect of over 55% in size
HCV inhibitor – inhibitors of hepatitis C virus infection | AID 651820 | Potency, µM (series often up to 41.8 µM), inactives show at the top dose activity change, negative = inhibition, usual class: inhibitors | hit rate 3.4% among 340,000 | Huh7.5.1 HCVcc-Cre infection, luciferase reporter, 44 h; further: on the % scale 0 is the no-effect control and ±100 the full control effect
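A cell-based infection assay in which seeded cells (1,000 per well) receive test compound after 4 h, are inoculated with HCVcc-Cre at approximately 0.5 moi, and are incubated 44 h before luminescence detection.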
The depositor's hits bear a star; ? = inconclusive; . = no result given; [ ] = remark or other dose. The list is not random: actives were taken first. Their share in the collection is about 12%. Unless noted, the call rests on the fitted dose curve; in most records, active means well fitted curve in the direction sought with a large enough effect; inconclusive means small, poorly fitted or top-dose-only effect, or another doubt; inactive means no such curve, though single readings can be large; an effect the other way counts as inactive or inconclusive. Potency means the concentration at half of the fitted maximal effect.

SMILES	Pf growth 96h	NS1 inh	Pf growth 48h	AMA1-RON2 inh	SARS PLpro yeast	HCV inhibitor
O=C(NCc1cccnc1)c1cc(C2CCCCN2C(=O)CCCc2ccccc2)on1 (stereo unspecified)	.	.	.	10%	.	.
NC(=O)Oc1ccc(Cc2ccccc2)cc1	-18%	.	-2%	.	.	.
COC(=O)c1cc2ccsc2n1Cc1ccccc1F	12µM*	13%	22%	32%	-54%	-11%
CCOc1ccc(OCCNC(=O)c2cc(C3CC3)nc3c2cnn3C(C)C)cc1	?	.	10µM*	-25%	-3%	3.2µM*
Cc1ccc(C(=O)O/N=C(\N)Cc2cccc3ccccc23)cc1	22%	-40%	1.9µM*	0%	-10%	-6%
CCCCC[n+]1ccn(C2=C([O-])c3ccccc3C(=O)/C2=N\S(=O)(=O)c2ccc(Br)cc2)c1	?	3%	1.9µM*	0%	0%	?
Cc1ccc(-c2cc(C(F)F)n3ncc(C(=O)N4CCc5ccccc5C4)c3n2)cc1	4%	-8%	11%	-3%	1%	11µM*
C=CCNC(=O)c1sc(=S)n(-c2ccc(C(=O)OCC)cc2)c1N	2.9µM*	-76%	11%	-6%	-15%	1%
Clc1ccc(-c2noc(CN3CCOCC3)n2)cc1	50%	4%	402%	-10%	0%	13%
CCCCn1c(N)c(N(CCC(C)C)C(=O)CCCc2nc3ccccc3s2)c(=O)[nH]c1=O	15µM*	9%	-6%	-4%	3%	1%
Cc1cc(OC(C)C(=O)NCCc2c[nH]c3ccccc23)c2c(C)cc(=O)oc2c1 (stereo unspecified)	1.7µM*	-2%	1.5µM*	-14%	1%	-24%
COc1ccc(OC)c(NC(=O)COC(=O)CCc2ccc(S(=O)(=O)N3CCOCC3)cc2)c1	.	.	.	3%	1%	5%
O=C(Nc1ccccc1Cl)N1CCSc2ccccc21	-11%	-1%	1.5µM*	-7%	0%	-5%
Cc1ccc(-c2c[n+](Cc3ccc(Cl)c(Cl)c3)c3n2CCC3)cc1	0.19µM*	8%	1.7µM*	-5%	3%	-14%
COc1ccc(-c2oc3ccc(-c4cc(OC)c(OC)c(OC)c4)cc3c2-c2ccc(OC)nc2)cc1	3.3µM*	18%	?	0%	-3%	3%
COC(=O)c1ccc(C23CC4(C2)[C@H](CN(Cc2ccc(-c5ccccc5)cc2)[C@@H]4c2ccccc2)C3c2ccc(C(F)(F)F)cc2)cc1 (stereo partly specified)	?	0%	?	0%	3%	3%[8.37 µM]
CCC(=O)Nc1ccc(NC(=O)c2cccc(OC)c2)nc1	-8%	-1%	392%	-13%	-9%	0%
Cc1ccccc1C(=O)Nc1nnc(-c2ccco2)s1	3%	-1%	426%	0%	-3%	11µM*
CN(Cc1ccc2c(c1)OCO2)C(=O)c1cc(-c2ccccc2)c(N2CCOCC2)s1	?	.	?	-18%	0%	10µM*
COc1ccc(CCN2CCCn3c2nc2c3c(=O)[nH]c(=O)n2C)cc1OC	10%	3%	13%	0%	0%	-16%
O=C(NC1CCCCCC1)c1c(O)nc2sccn2c1=O	4.7µM*	.	6.6µM*	-6%	-40%	21%
O=C(N/N=C/c1cc(Br)ccc1O)c1ccccc1Cl	9.3µM*	-49%	?	60%	.	?
C=CCSc1nnc(NC(=O)C2CC(=O)N(Cc3ccc(C)cc3)C2)s1 (stereo unspecified)	-3%	.	?	-2%	-3%	-13%
CCOc1cc(CNc2cccc3[nH]c(C)nc23)ccc1OC	18%	8%	12µM*	-7%	-2%	?
Cc1ccc(-c2nnc(N3CCCCC3)c3ccccc23)cc1S(=O)(=O)NCC1CCCO1 (stereo unspecified)	.	-13%	4.7µM*	-9%	1%	?
SMILES	Pf growth 96h	NS1 inh	Pf growth 48h	AMA1-RON2 inh	SARS PLpro yeast	HCV inhibitor
COc1ccc(C2=NO[C@@H]3C(=O)N(c4ccc(C)cc4C)C(=O)[C@H]23)cc1OC	13%[5.75 µM]	-106%	-6%	-3%	-13%	0%
Cc1ccc(-n2c(N)c(C(N)=O)sc2=S)c(C)c1	15µM*	-46%	12%	-8%	1%	9%
CCOC(=O)[C@H]1[C@H]2COc3ccc(Br)cc3[C@@H]2N2C(=O)CN(Cc3ccc(Cl)cc3)C(=O)[C@@]12C	.	.	.	-2%	-5%	-1%
CN(CC(=O)O)CC(=O)O	.	2%	.	.	.	.
NC(=O)c1ccc(NC(=O)CN2C(=O)NC(c3ccccc3)(c3ccccc3)C2=O)cc1	3%	-8%	6%	8%	1%	-25%
Cc1ccc(S(=O)(=O)NCc2ccccc2)cc1C(=O)NCC(=O)Nc1c(C)cccc1C	.	.	.	-6%	.	.
Cc1ccc(S(=O)(=O)c2cccc(S(=O)(=O)N3CCOCC3)c2)cc1S(=O)(=O)N1CCOCC1	.	4%	-12%	1%	-10%	8%
O=C(CCCCl)Nc1c2c(nn1-c1ccccc1)CSC2	8%	-6%	-9%	-11%	4%	4%
COc1ccc(NC(=O)CN(C)S(=O)(=O)c2ccc3c(c2)n(C)c(=O)c(=O)n3C)cc1	-30%	5%	11%	3%	3%	-2%
Cc1cc(C)c(NC(=O)CNC(=O)c2ccccc2OCc2c(C)noc2C)c(C)c1	1%	.	19%	-10%	3%	-11%
CC(OC(=O)CN1C(=O)c2ccccc2C1=O)C(=O)NC1CCCCC1C (stereo unspecified)	47%	.	60%	-10%	1%	4%
O=C(NCC1(N2CCCCC2)CCCCC1)c1cccc(S(=O)(=O)Nc2ccc(F)cc2)c1	?	.	8.3µM*	4%	-6%	-4%
COc1ccc(C(C)=O)cc1COC(=O)c1cccnc1Cl	38%	-18%	20%	-3%	1%	11µM*
Cc1nn(S(=O)(=O)c2ccccc2)c(C)c1S(=O)(=O)N1CCOCC1	-27%	4%	9%	-12%	-1%	21%
COc1ccc(C(=O)OC(C)C(=O)NCC2CCCCC2)cc1S(=O)(=O)N1CCOCC1 (stereo unspecified)	?	.	?	0%	-4%	1%
Cc1noc(C)c1CSc1nnc(-c2cccnc2)n1C1CCCCC1C (stereo unspecified)	-19%	-5%	7%	6%	-2%	7%
Cc1ccc(NC(=O)CSc2ncc3ccccn23)cc1C	91%	.	25%	28%	0%	-23%
CCCCN(CC)CCCNC(=O)c1cc2cc3ccc(OC)cc3nc2o1	3.7µM*	-10%	?	6%	-3%	?
